Measurements reported in PubChem BioAssay (NCATS).
Inconclusive results are not listed. Unmarked numbers belong to inactive results. Calls of active or inactive are those of the source. The call rests on the fitted dose curve; in most records, active means well fitted inhibition curve with a large enough effect; inconclusive means small, poorly fitted or top-dose-only effect; inactive means flat fitted curve, though single readings scatter.

test system: HaCat; experiment: Cytotoxic Profiling of Annotated Libraries Using Quantitative High-Throughput Screening (AID 1296008); settings: Five cell lines viability, CellTiter-Glo ATP luminescence, 48-72 h; max response: stronger effect = lower value; further: nearly all actives have a fitted effect of over 60% in size
Outline: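 Compounds were pin-transferred onto cells and incubated 48 or 72 hr at 37 degree Celsius, 95% humidity. CellTiter-Glo was added, plates sat 10 min at room temperature, then ATP-coupled luminescence was imaged as the viability read-out.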
On the % scale 0 is the no-effect control and ±100 the full control effect; potency means the concentration at half of the fitted maximal effect.

Row | SMILES | max response | Potency | outcome
1 | CC1(C)CCC2(C(=O)OC3OC(CO)C(O)C(O)C3O)CCC3(C)C(=CCC4C5(C)CCC(OC6OC(C(=O)O)C(OC7OC(CO)C(O)C(O)C7O)C(OC7OC(CO)C(O)C(O)C7O)C6O)C(C)(C)C5CCC43C)C2C1 (stereo not drawn) | 0.399% | – | –
2 | COc1cc2ncnc(Nc3ccc(F)c(Cl)c3)c2cc1NC(=O)/C=C/CN1CCCCC1 | – | 41.1 nM (active) | –
3 | CC12CCC(OC3OC(CO)C(O)C(OC4OC(CO)C(O)C(O)C4O)C3O)CC1CCC1C2CCC2(C)/C(=C3/COC(=O)C3)CCC12O (stereo not drawn) | -0.083% | – | –
4 | CC1OC(OC2C(C)OC(OC3C(OC(=O)C45CCC(C)(C)CC4C4=CCC6C7(C)CCC(OC8OC(C(=O)O)C(O)C(O)C8OC8OC(CO)C(O)C(OC9OC(C)C(O)C(O)C9O)C8O)C(C)(CO)C7CCC6(C)C4(C)CC5)OC(CO)C(O)C3O)C(O)C2O)C(O)C(O)C1O (stereo not drawn) | -14.7% | – | –
5 | C/C1=C\CC[C@H](C)CCO[C@@H]2O[C@H](CO[C@@H]3OC[C@](O)(COC1=O)[C@H]3O)[C@@H](O)[C@H](O)[C@H]2O | -11.3% | – | –
6 | Cc1ccc(S(=O)(=O)n2ccc(-c3c(-c4ccc(Cl)cc4)noc3C)n2)cc1 | – | – | inactive
7 | Nc1ncnc2c1nc(N)n2[C@@H]1O[C@H](CO)[C@@H](O)[C@H]1O | – | 580 nM (active) | –
8 | CC(=O)O[C@H]1C[C@@](O)(C(C)C)C2[C@@H](OC(=O)c3ccc(O)cc3)C[C@@]3(C)O[C@H]3C[C@]21C (stereo partly drawn) | -5.18% | – | –
9 | CC/C=C\CC1C(=O)C=CC1(CCCCCCCC(=O)O)OC(C)=O (stereo not drawn) | 3.46% | – | –
10 | C/C(=C\C=C\C(C)C1CCC2(C)C3CCC4C(C)(C)C(=O)CCC45CC35CCC12C)C(=O)O (stereo not drawn) | -16.2% | – | –
11 | COC(=O)[C@H](O)[C@H]1C(C)(C)[C@H](OC(=O)C(C)C)[C@@]2(O)C(=O)[C@]1(C)C1CC[C@]3(C)C(CC(=O)O[C@H]3c3ccoc3)[C@]13O[C@@H]32 (stereo partly drawn) | -4.38% | – | –
12 | NC(=O)C(CCC(F)(F)F)N(Cc1ccc(-c2ncon2)cc1F)S(=O)(=O)c1ccc(Cl)cc1 (stereo not drawn) | -84.6% | – | –
13 | O=C(Nc1ccc(S(=O)(=O)Nc2ccccc2Cl)c(Cl)c1)c1ccccn1 | -15.8% | – | –
14 | COc1cc2oc(-c3ccc(O)cc3O)cc2c(OC)c1CC=C(C)C | -6.75% | – | –
15 | CC(C)(O)c1ccc2c(c1)C(O)C[C@H]1[C@](C)(C(=O)O)CCC[C@]21C (stereo partly drawn) | -7.52% | – | –
16 | CC1=C(C)C(=O)OC(C(C)C2CCC3C4C5OC5C5(O)CC(OC6OC(CO)C(OC7OC(C)C(O)C(O)C7O)C(O)C6O)CC(O)C5(C)C4CCC23C)C1 (stereo not drawn) | 4.81% | – | –
17 | COC(=O)C1(C)CCC2(C(=O)O)CCC3(C)C(=CCC4C5(C)CC(O)C(OC6OCC(O)C(O)C6O)C(C)(CO)C5CCC43C)C2C1 (stereo not drawn) | -27.2% | – | –
18 | CC(=O)OC1C(c2ccccc2)CCC(c2ccccc2)C1OC(C)=O (stereo not drawn) | 3.27% | – | –
19 | c1ccc(N2CCN(CCc3nn[nH]n3)CC2)cc1 | -17.8% | – | –
20 | COC(=O)[C@@H](O)[C@H]1[C@@]2(C)CC3(O)[C@@H](C(=O)[C@H]2O)[C@]24O[C@]25CC(=O)O[C@@H](c2ccoc2)[C@]5(C)CCC4[C@]13C (stereo partly drawn) | 4.1% | – | –
21 | O=C(O)C1CN(Cc2ccc(-c3nc4cc(Cc5ccccc5F)ccc4s3)c(F)c2)C1 | – | – | inactive
22 | CC1(C)CCCC2(C)C=C(C(=O)O)C(O)CC12 (stereo not drawn) | -0.18% | – | –
23 | CCOC(=O)c1cc(C#N)c(N2CCC(C(=O)NS(=O)(=O)Cc3ccccc3)CC2)nc1C | 2.62% | – | –
24 | CC1(C(=O)O)CCCC2(C)C3CCC4CC3(CCC12)CC4=O (stereo not drawn) | 2.83% | – | –
25 | CC(C)=CCC/C(C)=C/CO[C@@H]1O[C@H](CO)[C@@H](OC(=O)/C=C/c2ccc(O)cc2)[C@H](O[C@@H]2O[C@@H](C)[C@H](O)[C@@H](O)[C@H]2O)[C@H]1O | -28.8% | – | –
26 | N#C[C@@H]1C[C@H](F)CN1C(=O)CNC1[C@H]2CN(C(=O)c3ccc(F)cc3)C[C@@H]12 (stereo partly drawn) | -7.89% | – | –
27 | COc1cc(C(=O)NC2CCN(C)CC2)ccc1Nc1ncc2c(n1)N(C1CCCC1)CC(F)(F)C(=O)N2C | – | 116 nM (active) | –
28 | C/C=C1\[C@H](O[C@@H]2O[C@H](CO)[C@@H](O)[C@H](O)[C@H]2O)OC=C(C(=O)OC)[C@H]1CC(=O)O | -13.1% | – | –
